ChEMBL document CHEMBL3988442, “University of Dundee, Small-Polar-MMV Screening Library” (2021)
For some assays here: Potency and affinity values are given separately.

Columns and labels:
Design in all cases: scale not given: direction of the effect not stated beside the values
[1] = molecular target: Protein translocase subunit SecA (Escherichia coli (strain K12)) (UniProt P10408); assay: Assay to Identify E. coli SecA ATPase Inhibitors; type: functional; settings: 30 µM
[2] = molecular target: T1, Ubiquitin-activating enzyme e1, putative (Leishmania donovani (strain BPK282A1)) (UniProt E9BSI1); assay: Leishmania donovani Ubiquitin Activating Enzyme (LdE1); type: functional; settings: 30 µM
T1 sequence (whole entry): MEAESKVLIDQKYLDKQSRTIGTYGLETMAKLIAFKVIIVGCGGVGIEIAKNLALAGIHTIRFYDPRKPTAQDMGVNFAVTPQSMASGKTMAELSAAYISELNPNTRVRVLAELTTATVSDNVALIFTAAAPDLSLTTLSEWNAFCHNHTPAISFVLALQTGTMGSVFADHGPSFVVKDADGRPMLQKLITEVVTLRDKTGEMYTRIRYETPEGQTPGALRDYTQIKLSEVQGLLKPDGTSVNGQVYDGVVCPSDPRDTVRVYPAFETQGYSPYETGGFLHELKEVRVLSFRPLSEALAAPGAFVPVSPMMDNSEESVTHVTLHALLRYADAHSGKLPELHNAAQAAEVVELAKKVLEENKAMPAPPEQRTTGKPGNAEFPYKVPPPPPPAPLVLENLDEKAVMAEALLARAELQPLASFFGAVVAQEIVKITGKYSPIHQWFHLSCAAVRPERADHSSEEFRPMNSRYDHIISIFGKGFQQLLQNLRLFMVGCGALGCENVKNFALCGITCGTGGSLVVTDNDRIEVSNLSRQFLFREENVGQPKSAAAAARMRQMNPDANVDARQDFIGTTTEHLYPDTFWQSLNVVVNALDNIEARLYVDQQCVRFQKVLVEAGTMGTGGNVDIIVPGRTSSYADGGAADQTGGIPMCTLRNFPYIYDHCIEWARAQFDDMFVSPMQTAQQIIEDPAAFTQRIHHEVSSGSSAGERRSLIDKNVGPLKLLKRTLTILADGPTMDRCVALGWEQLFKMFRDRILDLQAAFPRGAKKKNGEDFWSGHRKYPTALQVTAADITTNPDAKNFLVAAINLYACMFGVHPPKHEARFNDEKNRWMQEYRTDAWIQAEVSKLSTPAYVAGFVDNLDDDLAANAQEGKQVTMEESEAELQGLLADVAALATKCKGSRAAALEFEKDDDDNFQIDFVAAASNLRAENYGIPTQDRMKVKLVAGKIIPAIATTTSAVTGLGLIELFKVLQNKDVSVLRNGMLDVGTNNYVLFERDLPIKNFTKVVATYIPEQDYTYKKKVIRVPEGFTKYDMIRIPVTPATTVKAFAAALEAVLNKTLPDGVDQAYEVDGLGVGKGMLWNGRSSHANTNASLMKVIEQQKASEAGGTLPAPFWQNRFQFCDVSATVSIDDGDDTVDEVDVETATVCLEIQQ

[3] = molecular target: AMP-activated protein kinase, AMPK (Homo sapiens) (UniProt P54646+O43741+P54619+Q9UGJ0+Q9Y478+Q13131+Q9UGI9); assay: AMP-dependent Kinase enzyme assay. An in vitro enzyme assay that detects ADP turnover that is directly proportional to AMPK activity. This uses naive AMPK that is activated during the assay with MK-8722; type: functional; settings: 30 µM
[4] = molecular target: Sialic acid-binding Ig-like lectin 9 (Homo sapiens) (UniProt Q9Y336); assay: Hs-Siglec9 ALPHAscreen SOP 20170721; settings: 10 µM
Trypanosoma cruzi = assay: Trypanosoma cruzi phosphomannomutase and mannose-1-phosphate guanylyltransferase assay; type: functional; settings: 10 µM
[5] = molecular target: T2, Arginase-2, mitochondrial (Homo sapiens) (UniProt P78540); assay: in vitro enzyme assay to detect the production of urea directly proportional to the activity of Arginase II; type: functional; settings: 33.3 µM; further: in the data most compounds retested in dose-response had high values
T2 sequence (whole entry): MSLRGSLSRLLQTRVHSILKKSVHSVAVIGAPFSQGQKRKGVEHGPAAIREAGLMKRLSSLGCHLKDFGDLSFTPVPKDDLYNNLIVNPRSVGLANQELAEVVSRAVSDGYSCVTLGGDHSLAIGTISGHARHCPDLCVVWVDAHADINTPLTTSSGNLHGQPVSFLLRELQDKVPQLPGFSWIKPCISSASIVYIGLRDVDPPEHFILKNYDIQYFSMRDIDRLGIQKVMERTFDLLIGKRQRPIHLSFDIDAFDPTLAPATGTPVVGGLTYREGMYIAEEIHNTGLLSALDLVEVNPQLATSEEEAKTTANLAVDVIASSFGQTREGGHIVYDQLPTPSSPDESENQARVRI

[6] = molecular target: T3, Proteasome subunit beta (Trypanosoma cruzi) (UniProt O96673); assay: Trypanosoma cruzi proteasome chymotrypsin-like activity (TcProtChymo) assay.; further: in the data most compounds retested in dose-response had high values; type: functional; settings: 9.37 µM
T3 sequence (whole entry): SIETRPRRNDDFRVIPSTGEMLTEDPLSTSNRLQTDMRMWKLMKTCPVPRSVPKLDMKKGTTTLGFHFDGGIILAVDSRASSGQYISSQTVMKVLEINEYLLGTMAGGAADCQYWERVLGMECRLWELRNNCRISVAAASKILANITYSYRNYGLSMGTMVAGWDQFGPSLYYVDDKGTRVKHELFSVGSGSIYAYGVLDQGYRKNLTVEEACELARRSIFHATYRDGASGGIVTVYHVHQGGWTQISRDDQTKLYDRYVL

Homo sapiens = organism: Homo sapiens; assay: To identify inhibition of the IFN signalling (Jak-Stat) pathway via expression of an eGFP reporter gene under the control of an IFN-stimulated response element (ISRE) containing MxA promoter.; type: functional; settings: 30 µM
[7] = molecular target: T4, Tyrosyl-tRNA synthetase, putative (Trypanosoma cruzi (strain CL Brener)) (UniProt Q4DSP6); assay: Trypanosoma cruzi tyrosyl tRNA synthetase (TcYRS) _High Tyrosine SOP; type: functional; settings: 30 µM; further: in the data most compounds retested in dose-response had high values
T4 sequence (whole entry): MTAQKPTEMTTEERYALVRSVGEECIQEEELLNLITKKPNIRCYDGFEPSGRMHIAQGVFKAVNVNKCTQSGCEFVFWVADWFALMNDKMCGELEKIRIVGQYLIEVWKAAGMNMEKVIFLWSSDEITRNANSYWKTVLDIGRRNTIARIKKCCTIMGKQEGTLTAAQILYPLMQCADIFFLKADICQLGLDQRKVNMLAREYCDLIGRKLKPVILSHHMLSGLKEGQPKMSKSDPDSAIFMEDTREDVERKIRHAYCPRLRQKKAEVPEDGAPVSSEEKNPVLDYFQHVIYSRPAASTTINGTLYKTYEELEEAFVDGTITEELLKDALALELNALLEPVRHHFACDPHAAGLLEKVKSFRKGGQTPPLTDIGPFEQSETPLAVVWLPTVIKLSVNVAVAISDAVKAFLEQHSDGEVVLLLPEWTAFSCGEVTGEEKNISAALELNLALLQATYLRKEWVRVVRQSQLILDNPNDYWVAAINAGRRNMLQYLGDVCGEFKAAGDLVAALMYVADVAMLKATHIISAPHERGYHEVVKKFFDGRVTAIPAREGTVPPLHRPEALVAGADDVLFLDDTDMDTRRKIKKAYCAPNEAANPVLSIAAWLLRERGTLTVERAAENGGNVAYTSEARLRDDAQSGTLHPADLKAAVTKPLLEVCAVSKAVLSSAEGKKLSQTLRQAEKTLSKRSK

[8] = molecular target: T4, Tyrosyl-tRNA synthetase, putative (Trypanosoma cruzi (strain CL Brener)); assay: Trypanosoma cruzi tyrosyl tRNA synthetase (TcYRS) SOP; type: functional; settings: 30 µM
[9] = molecular target: Chromo domain-containing protein 1 (Saccharomyces cerevisiae (strain ATCC 204508 / S288c) (Baker's yeast)) (UniProt P32657); assay: ScCHD-1 Enzyme Inhibition Assay; type: functional; settings: 30 µM; further: in the data most compounds retested in dose-response had high values
Chromo domain-containing protein 1 (Saccharomyces cerevisiae (strain ATCC 204508 / S288c) (Baker's yeast)), sequence (P32657 whole entry, the tested form may be a part): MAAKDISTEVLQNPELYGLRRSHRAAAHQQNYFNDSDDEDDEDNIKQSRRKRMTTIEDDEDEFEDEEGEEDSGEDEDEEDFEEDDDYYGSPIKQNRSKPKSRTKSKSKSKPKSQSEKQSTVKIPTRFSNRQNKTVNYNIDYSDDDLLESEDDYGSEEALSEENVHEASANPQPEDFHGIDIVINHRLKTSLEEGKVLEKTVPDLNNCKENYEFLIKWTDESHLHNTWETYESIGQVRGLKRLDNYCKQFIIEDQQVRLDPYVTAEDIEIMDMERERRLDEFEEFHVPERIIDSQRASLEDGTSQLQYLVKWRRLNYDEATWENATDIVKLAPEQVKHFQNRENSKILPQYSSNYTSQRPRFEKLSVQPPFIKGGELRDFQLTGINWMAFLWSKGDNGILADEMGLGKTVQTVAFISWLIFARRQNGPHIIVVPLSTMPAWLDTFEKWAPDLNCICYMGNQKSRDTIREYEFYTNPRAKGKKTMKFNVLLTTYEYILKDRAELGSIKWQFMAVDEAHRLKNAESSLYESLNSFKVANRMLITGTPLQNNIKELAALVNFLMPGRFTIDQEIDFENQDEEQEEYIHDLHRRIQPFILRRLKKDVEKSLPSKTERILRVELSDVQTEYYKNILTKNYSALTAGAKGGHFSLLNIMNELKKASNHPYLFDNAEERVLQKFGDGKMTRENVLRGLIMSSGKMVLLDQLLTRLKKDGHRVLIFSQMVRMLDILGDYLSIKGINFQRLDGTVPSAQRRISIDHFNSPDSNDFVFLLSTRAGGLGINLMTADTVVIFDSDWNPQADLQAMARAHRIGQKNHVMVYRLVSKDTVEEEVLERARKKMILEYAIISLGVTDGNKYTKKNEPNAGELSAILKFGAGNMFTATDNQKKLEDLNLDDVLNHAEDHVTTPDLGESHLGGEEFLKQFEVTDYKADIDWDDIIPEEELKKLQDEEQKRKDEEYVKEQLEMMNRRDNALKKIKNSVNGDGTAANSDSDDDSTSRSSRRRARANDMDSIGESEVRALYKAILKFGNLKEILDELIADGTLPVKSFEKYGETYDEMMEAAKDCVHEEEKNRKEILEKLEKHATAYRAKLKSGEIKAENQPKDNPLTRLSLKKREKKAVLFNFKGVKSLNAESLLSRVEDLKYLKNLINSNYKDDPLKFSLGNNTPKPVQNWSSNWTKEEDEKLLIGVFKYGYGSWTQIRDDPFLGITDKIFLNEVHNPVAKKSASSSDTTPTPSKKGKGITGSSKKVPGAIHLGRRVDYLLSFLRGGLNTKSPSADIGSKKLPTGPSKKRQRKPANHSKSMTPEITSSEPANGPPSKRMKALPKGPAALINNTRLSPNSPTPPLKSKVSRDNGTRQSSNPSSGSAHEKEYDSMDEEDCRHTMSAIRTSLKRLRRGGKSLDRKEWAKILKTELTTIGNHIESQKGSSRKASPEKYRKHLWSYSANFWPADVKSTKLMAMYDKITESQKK

Sialic acid-binding Ig-like lectin 9 (Homo sapiens), sequence (Q9Y336 whole entry): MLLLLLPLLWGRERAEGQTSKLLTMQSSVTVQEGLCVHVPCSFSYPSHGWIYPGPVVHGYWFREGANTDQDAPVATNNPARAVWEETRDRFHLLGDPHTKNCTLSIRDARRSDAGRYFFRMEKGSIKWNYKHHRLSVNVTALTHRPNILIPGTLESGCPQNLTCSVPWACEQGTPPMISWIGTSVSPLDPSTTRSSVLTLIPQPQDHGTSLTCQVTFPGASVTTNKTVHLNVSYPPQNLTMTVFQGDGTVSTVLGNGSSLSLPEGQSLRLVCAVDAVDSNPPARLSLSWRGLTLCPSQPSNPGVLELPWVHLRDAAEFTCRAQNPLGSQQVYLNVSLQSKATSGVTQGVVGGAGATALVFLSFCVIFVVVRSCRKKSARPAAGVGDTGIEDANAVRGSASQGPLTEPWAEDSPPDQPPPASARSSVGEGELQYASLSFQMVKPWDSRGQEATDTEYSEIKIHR
Protein translocase subunit SecA (Escherichia coli (strain K12)), sequence (P10408 whole entry): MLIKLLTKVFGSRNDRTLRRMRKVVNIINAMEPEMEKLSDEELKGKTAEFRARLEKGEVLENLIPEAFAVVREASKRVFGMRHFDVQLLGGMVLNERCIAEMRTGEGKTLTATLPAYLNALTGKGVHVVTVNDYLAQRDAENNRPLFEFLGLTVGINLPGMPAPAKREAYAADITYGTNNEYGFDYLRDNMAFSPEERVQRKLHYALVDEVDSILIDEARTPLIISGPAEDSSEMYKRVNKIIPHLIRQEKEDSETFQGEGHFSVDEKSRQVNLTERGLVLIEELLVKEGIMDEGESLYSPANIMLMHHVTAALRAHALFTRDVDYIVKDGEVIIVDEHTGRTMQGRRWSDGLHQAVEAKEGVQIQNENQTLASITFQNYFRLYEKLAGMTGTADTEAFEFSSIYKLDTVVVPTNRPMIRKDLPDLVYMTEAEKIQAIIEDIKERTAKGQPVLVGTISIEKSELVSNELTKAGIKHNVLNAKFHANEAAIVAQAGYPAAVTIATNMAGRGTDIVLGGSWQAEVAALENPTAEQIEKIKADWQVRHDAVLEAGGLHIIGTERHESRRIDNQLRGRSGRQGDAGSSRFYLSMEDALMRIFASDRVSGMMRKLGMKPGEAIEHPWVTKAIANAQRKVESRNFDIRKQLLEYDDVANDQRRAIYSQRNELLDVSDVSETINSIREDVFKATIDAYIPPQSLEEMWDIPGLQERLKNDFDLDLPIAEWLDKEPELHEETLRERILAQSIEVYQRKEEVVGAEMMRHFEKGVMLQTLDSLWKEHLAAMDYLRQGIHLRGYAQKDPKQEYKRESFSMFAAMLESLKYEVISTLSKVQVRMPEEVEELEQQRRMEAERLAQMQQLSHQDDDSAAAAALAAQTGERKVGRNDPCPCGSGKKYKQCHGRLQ

Row | SMILES | Percent Effect [1] [%] | Percent Effect [2] [%] | Percent Effect [3] [%] | Percent Effect [4] [%] | Percent Effect (Trypanosoma cruzi) [%] | Percent Effect [5] [%] | Percent Effect [6] [%] | Percent Effect (Homo sapiens) [%] | Percent Effect [7] [%] | Percent Effect [8] [%] | Percent Effect [9] [%]
1 | NS(=O)(=O)CCNC(=O)c1ccc(-c2ccc(F)cc2)cc1F | -4.5 | 5.2 | 1.86 | 3.08 | -1.08 | 8.28 | 24.5 | 19.2 | -10.8 | 1.24 | -1.11
2 | COc1ccc(CN2C[C@@H]3OCCN(CC4CCCO4)[C@@H]3C2)cc1 (some centres not stated) | -0.662 | 10.8 | 2.03 | -5.49 | 6.16 | -4.78 | 17.3 | 3.23 | 3.24 | 12.8 | 5.65
3 | Cc1cccc(C)c1OCCC(=O)N1CCC(c2nncn2C)CC1 | -6.09 | 23.4 | 3.3 | 8.75 | 6.74 | -2.49 | 6.76 | 4.85 | 6.8 | 21.9 | -8.79
4 | Cc1ncc2c(n1)CN(CC(=O)Nc1ccncc1)CC2 | -2.13 | 15.8 | -33.9 | 3.22 | 4.01 | -1.44 | 6.85 | 17.2 | 15.3 | 23.5 | -7.12
5 | Cc1noc(C)c1CCC(=O)NC(C)c1nnc2n1CCC2 (configuration not stated) | -2.15 | 16.2 | 5.84 | 17.7 | 6.35 | 5.71 | 5.24 | 3.14 | 2.15 | 13.6 | -4.65
6 | CCc1nc(C)c([C@H]2CN(C)C[C@@H]2C(=O)NCCc2cnccn2)[nH]1 | -4.56 | 8.11 | 3.09 | 6.61 | 1.54 | 2.86 | 6.72 | 3.41 | 10.1 | 17.1 | -3.65
7 | CC(C)N(C)C(=O)C1=NOC2(CCN(C(=O)c3ccncc3)C2)C1 (configuration not stated) | -3.37 | 2.74 | -0.462 | -1.1 | -1.79 | -5.19 | 12.6 | 1.3 | 1.04 | 6.17 | -0.614
8 | Cc1nc(N2CCN(C(=O)C(C)(C)C)CC2)cc(-n2cnc(C)c2C)n1 | -3.24 | 10.4 | 2.15 | 6.33 | 6.2 | -44.1 | 22.3 | 4.66 | 3.23 | 8.64 | -4.66
9 | Cc1nsc(N2CCCN(c3nc(C4CC4)ns3)CC2)n1 | -2.5 | 11 | 9.09 | 5.05 | 4.9 | 19.1 | 10.1 | 5.1 | 1.07 | 5 | -4.56
10 | Cc1ncc2c(n1)CN(Cc1nnc(Cc3ccccc3)o1)CC2 | -2.29 | 24.3 | -11.8 | 1.92 | 5.66 | 4.99 | 13.8 | -0.54 | 29.7 | 28.1 | -9.78
11 | COCCN(C)CCN1CC2(CCN(C3CCCOC3)CC2)OC1=O (configuration not stated) | -2.07 | 20.8 | -4.24 | 3.41 | 0.295 | -11 | 16.5 | 11.4 | 3.23 | 18.5 | -6.77
12 | CCc1nc(C2CCCN(C(=O)CN(C)S(C)(=O)=O)C2)no1 (configuration not stated) | -5.19 | 18.2 | -2.51 | -7.32 | 6.95 | -2.32 | 9.3 | 0.959 | 6.67 | 21.2 | -25.7
13 | Cc1cccc(-c2noc(CN3CC(n4cc(C)cn4)C3)n2)c1 | -0.775 | -13 | -3.33 | 7.4 | 5.24 | -2.85 | 27.4 | 26.4 | 1.94 | 14.6 | -5.58
14 | Cc1cc(CN(C)C(=O)NCc2cccc(N3CCCC3=O)c2)no1 | -4.74 | 7.59 | -1.15 | 7.78 | 6.14 | -4.94 | -4.5 | -10.2 | 1.48 | 1.27 | -1.62
15 | CNc1cc2c(nn1)CCN(C(=O)c1ccoc1)C2 | -0.747 | 7.79 | 7.77 | -6.29 | -1.27 | 4 | 16.6 | 27 | 1.91 | -25.9 | -15
16 | CS(=O)(=O)NC[C@]12COC[C@H]1CN(C(=O)c1ccoc1)C2 | -3.11 | 7.79 | 7.55 | 7.59 | -1.87 | 4.52 | 10.6 | 21.3 | 5.29 | 11.5 | -4.91
17 | Cc1cnn(Cc2cc(F)ccc2F)c1NC(=O)C1COCCO1 (configuration not stated) | -7.31 | 2.67 | 1.44 | 22.4 | 0.876 | 4.17 | 5.75 | 5.83 | 4.92 | 13.6 | -4.84
18 | O=C([C@H]1CCCO1)N1CC[C@H](O)[C@@H]1Cc1ccncc1 | -0.613 | 5.2 | 0.39 | 3.47 | -2.07 | 8.39 | -1.57 | -7.18 | 4.23 | 1.28 | -0.313
19 | Cc1nccn1-c1cc(CNC(=O)c2ccccn2)ccn1 | -3.33 | 16.4 | 4.31 | 6.49 | 3.33 | -0.455 | 17.6 | 15.2 | 2.15 | 20 | -4.24
20 | Cc1ccc(-c2nc(CN3CCN(S(=O)(=O)N(C)C)CC3)cs2)o1 | 1.85 | 3.8 | 3.49 | -3.53 | -3.79 | 1.94 | 20.9 | 43.8 | 8.33 | 12.7 | -19.4
21 | Cc1nc(CCNC(=O)NCc2ccc(N(C)C)nc2)cs1 | -4.75 | 13.5 | -4.65 | 3.94 | 1.79 | -0.401 | 12.1 | -114 | 9.36 | 16.1 | -4.66
22 | COc1ccccc1C(O)CNC(=O)NCc1cccnc1OC (configuration not stated) | -5.38 | 12.7 | 3.02 | -9.15 | -7.84 | -0.38 | 6.63 | 30.3 | 1.48 | 13.9 | -5.07
